# Laboratory results from PubChem BioAssay (EPA / NIEHS).
# Records with an inconclusive call do not appear. More than one record can exist for a structure, and the calls need not agree. Calls of active or inactive are those of the source. Rule for the calls: active = hit-call score of the fitted dose curve at least 0.9, where 1 is the maximum; inconclusive = response in the unintended direction; inactive = score below 0.9.
# Columns and labels:
# [1] = biological target: PGR (gene 5241) (UniProt P06401); assay: NVS_NR_hPR: NovaScreen (NVS) Nuclear Receptor Binding Assay for human Progestron Receptor (PR) (AID 2283360);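 note: active means loss of bound radioligand signal versus DMSO baseline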
# Summary of the method: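 Cell-free radioligand binding using receptor protein extracted from T47D cells, read by scintillation counting 18 hours after dosing. Loss of signal relative to DMSO baseline indicates displacement; primary screen single concentration 25 uM in duplicate, actives followed in concentration series.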
# [2] = biological target: Glucocorticoid receptor (Homo sapiens) (UniProt P04150); assay: NVS_NR_hGR: NovaScreen (NVS) Nuclear Receptor Binding Assay for human Glucocorticoid Receptor (GR) (AID 2283363);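 for AC50: activity is loss of specific radioligand binding signal relative to DMSO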
# Summary of the method: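 Single-readout cell-free binding: radioligand plus extracted receptor, 16-hour dosing, filter radiodetection; 25 uM duplicate primary, concentration series secondary.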
# [3] = test system: guinea pig Dopamine Transporter (DAT), gene 100714898; assay: NVS_TR_gDAT: NovaScreen (NVS) Transporter Assay for guinea pig Dopamine Transporter (DAT) (AID 2283369);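 note: active compounds lower bound radioligand signal relative to DMSO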
# Summary of the method: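 Cell-free striatal membrane prep (guinea pig), 2 h exposure, filtration + scintillation readout of radioligand binding. Single-point 25 uM duplicate; actives rerun singleton, top conc 50 uM.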
# [4] = biological target: human Thyroid Receptor Alpha (TRa), THRA (gene 7067) (UniProt P10827); assay: NVS_NR_hTRa_Antagonist: NovaScreen (NVS) Nuclear Receptor Binding Assay for human Thyroid Receptor Alpha Antagonism (TRa) (AID 2283362)
# Summary of the method: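 AlphaLISA chemiluminescent immunoassay readout, taken 1 h post-dosing in a cell-free system with extracted protein. Activity was scored as signal loss against DMSO negative control, from duplicate single-concentration (25 uM) testing followed by concentration-response follow-up.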
# [5] = biological target: Retinoic acid receptor alpha (Homo sapiens) (UniProt P10276); assay: NVS_NR_hRARa_Agonist: NovaScreen (NVS) Nuclear Receptor Binding Assay for human Retinoic Acid Alpha Receptor Agonism (RAR) (AID 2283361)
# Protocol: NVS_NR_hRARa_Agonist is a biochemical, single-readout assay that uses extracted gene-proteins in a cell-free assay. Measurements were taken 2 hours after chemical dosing in a 384-well plate.NVS_NR_hRARa_Agonist is one of one assay component(s) measured or calculated from the NVS_NR_hRARa_Agonist assay. It is designed to make measurements of fluorescent resonance energy transfer, a form of binding reporter, as detected with fluorescent resonance energy transfer signals by Time-Resolved Fluorescence Resonance Energy Transfer (TR-FRET) technology.Data from the assay component NVS_NR_hRARa_Agonist was analyzed into 1 assay endpoint. This assay endpoint, NVS_NR_hRARa_Agonist, was analyzed in the positive analysis fitting direction relative to DMSO as the negative control and baseline of activity. Using a type of binding reporter, gain-of-signal activity can be used to understand changes in the binding as they relate to the gene RARA. Furthermore, this assay endpoint can be referred to as a primary readout, because the performed assay has only produced 1 assay endpoint. To generalize the intended target to other relatable targets, this assay endpoint is annotated to the nuclear receptor intended target family, where the subfamily is non-steroidal. […]
# [6] = biological target: Nuclear receptor subfamily 1 group I member 2 (Homo sapiens) (UniProt O75469); assay: NVS_NR_hPXR: NovaScreen (NVS) Nuclear Receptor Binding Assay for human Pregnane X Receptor (PXR) (AID 2283365);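 note: a drop in FRET signal versus DMSO baseline means the compound binds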
# Summary of the method: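 TR-FRET signal read at 2 h in a cell-free human PXR binding format. DMSO served as negative control and baseline; activity scored as signal loss. Single-concentration duplicate screen (25 uM), then concentration-response follow-up.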
# [7] = biological target: rat Androgen Receptor (AR), Ar (gene 24208) (UniProt P15207); assay: NVS_NR_rAR: NovaScreen (NVS) Nuclear Receptor Binding Assay for rat Androgen Receptor (AR) (AID 2283366)
# Summary of the method: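 Actives from a duplicate single-concentration (25 uM) primary run went on to concentration series. Displacement of radioligand was counted by filtration and scintillation, 18 h post-dose, using prostate extracts from testosterone-pretreated rats, with DMSO as baseline.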
# [8] = biological target: Peroxisome proliferator-activated receptor gamma (Homo sapiens) (UniProt P37231); assay: NVS_NR_hPPARg: NovaScreen (NVS) Nuclear Receptor Binding Assay for human Peroxisome Proliferator-activated Receptor gamma (PPARg) (AID 2283370)
# Summary of the method: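 FP read-out, 2 h post-dose, cell-free extracted receptor protein. Signal loss vs DMSO negative control = binding activity. Single-conc duplicate HTS at 25 uM; concentration-response follow-up for actives.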
# [9] = biological target: guinea pig Sigma Receptor, Non-selective Binding, SIGMAR1 (gene 100135589) (UniProt Q60492); assay: NVS_OR_gSIGMA_NonSelective: NovaScreen (NVS) Nuclear Receptor Binding Assay for guinea pig Sigma Receptor, Non-selective Binding (AID 2283367)
# Summary of the method: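 Test chemicals were screened in duplicate at 25 uM, then in concentration series if active, against radioligand binding to guinea pig brain membranes; filtration and scintillation counting at 1 h measured remaining bound ligand.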
# [10] = biological target: human Adenosine Transporter (Adot), SLC29A1 (gene 2030) (UniProt Q99808); assay: NVS_TR_hAdoT: NovaScreen (NVS) Transporter Assay for human Adenosine Transporter (Adot) (AID 2283368)
# Summary of the method: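 Binding displacement on U937 extracted protein, read 1 h post-dose by filtration and scintillation counting. Primary duplicate test at 25 uM, then singleton concentration series with 50 uM top; DMSO baseline.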
# Sequence of PGR (gene 5241) (P06401 whole entry, looked up): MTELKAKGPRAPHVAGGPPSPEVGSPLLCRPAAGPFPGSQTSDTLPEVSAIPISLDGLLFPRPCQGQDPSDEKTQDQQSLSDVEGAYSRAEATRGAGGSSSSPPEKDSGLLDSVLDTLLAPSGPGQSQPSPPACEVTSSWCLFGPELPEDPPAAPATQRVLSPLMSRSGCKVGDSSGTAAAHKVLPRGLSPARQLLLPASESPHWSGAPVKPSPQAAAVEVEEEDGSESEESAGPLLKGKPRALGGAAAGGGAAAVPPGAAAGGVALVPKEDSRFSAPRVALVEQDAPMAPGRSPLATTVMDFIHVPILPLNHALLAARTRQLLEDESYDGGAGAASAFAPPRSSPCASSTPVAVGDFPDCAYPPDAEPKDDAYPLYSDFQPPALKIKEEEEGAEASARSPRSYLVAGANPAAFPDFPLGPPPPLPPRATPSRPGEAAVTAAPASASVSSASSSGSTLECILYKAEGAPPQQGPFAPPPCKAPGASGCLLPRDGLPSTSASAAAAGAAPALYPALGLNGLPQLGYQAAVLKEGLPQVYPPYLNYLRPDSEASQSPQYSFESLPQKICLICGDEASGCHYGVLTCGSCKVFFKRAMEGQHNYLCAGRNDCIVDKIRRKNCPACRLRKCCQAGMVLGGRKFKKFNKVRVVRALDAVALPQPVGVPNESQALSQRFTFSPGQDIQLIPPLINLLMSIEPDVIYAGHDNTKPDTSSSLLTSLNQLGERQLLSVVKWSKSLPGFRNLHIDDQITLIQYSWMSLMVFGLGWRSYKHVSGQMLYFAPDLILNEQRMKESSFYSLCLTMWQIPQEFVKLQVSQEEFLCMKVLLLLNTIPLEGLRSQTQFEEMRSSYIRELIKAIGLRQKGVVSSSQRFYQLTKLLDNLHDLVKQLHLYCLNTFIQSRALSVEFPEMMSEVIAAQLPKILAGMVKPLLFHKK
# Sequence of Peroxisome proliferator-activated receptor gamma (Homo sapiens) (P37231 whole entry, looked up): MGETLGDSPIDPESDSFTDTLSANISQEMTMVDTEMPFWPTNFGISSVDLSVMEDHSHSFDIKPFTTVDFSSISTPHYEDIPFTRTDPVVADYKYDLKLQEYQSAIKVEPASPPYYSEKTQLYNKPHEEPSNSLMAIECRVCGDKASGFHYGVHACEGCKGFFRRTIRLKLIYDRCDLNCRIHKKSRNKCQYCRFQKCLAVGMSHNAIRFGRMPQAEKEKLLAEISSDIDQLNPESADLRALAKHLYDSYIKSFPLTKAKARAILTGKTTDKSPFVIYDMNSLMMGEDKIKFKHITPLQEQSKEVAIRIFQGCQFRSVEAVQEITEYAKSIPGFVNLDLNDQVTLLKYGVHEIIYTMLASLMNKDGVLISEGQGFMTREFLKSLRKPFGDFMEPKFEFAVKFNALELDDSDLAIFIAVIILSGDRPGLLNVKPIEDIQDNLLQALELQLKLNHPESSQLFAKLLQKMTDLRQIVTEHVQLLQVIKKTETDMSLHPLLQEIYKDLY
# Sequence of human Thyroid Receptor Alpha (TRa), THRA (gene 7067) (P10827 whole entry, looked up): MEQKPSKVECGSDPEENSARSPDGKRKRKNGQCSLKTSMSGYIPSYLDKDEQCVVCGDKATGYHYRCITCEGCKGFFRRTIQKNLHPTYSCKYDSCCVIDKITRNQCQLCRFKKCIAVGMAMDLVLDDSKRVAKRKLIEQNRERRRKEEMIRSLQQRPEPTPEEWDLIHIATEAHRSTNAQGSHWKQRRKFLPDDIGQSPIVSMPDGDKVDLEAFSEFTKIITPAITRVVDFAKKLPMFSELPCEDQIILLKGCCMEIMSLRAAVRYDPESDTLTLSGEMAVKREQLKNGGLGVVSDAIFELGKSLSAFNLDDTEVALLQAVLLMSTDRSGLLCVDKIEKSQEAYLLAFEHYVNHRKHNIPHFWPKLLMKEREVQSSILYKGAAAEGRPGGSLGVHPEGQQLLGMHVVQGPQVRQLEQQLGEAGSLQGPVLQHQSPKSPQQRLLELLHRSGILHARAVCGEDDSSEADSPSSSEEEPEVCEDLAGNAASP
# Sequence of Nuclear receptor subfamily 1 group I member 2 (Homo sapiens) (O75469 whole entry, looked up): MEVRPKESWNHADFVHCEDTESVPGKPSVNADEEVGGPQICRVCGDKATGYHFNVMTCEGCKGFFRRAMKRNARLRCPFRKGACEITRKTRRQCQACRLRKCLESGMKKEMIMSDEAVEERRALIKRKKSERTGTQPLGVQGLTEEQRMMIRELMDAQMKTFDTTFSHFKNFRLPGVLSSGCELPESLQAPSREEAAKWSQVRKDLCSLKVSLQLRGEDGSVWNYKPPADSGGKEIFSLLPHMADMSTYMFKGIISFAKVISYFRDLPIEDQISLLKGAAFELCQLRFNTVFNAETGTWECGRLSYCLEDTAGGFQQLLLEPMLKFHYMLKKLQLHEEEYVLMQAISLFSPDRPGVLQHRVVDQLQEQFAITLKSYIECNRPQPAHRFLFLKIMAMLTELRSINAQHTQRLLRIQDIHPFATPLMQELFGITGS
# Sequence of Glucocorticoid receptor (Homo sapiens) (P04150 whole entry, looked up): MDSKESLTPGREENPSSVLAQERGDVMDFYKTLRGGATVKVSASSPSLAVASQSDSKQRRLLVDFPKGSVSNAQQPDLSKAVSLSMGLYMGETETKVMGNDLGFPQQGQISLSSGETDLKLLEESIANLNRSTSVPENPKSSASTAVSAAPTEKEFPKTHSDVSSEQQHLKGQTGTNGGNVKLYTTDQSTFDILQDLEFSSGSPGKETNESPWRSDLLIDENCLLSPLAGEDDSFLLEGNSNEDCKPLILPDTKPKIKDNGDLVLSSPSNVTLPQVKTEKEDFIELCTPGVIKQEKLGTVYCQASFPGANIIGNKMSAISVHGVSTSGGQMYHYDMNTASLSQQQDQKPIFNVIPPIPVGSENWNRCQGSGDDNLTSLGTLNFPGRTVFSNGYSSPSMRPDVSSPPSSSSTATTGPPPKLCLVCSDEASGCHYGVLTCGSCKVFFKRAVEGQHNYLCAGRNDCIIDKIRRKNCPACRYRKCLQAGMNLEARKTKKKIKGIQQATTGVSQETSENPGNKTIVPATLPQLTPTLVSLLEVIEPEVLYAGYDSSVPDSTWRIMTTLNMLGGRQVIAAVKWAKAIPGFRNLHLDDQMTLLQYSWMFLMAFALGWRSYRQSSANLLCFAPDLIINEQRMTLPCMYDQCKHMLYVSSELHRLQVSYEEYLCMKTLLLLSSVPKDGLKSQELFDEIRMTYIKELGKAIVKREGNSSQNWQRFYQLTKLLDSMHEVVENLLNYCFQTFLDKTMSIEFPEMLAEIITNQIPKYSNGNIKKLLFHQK
# Sequence of rat Androgen Receptor (AR), Ar (gene 24208) (P15207 whole entry, looked up): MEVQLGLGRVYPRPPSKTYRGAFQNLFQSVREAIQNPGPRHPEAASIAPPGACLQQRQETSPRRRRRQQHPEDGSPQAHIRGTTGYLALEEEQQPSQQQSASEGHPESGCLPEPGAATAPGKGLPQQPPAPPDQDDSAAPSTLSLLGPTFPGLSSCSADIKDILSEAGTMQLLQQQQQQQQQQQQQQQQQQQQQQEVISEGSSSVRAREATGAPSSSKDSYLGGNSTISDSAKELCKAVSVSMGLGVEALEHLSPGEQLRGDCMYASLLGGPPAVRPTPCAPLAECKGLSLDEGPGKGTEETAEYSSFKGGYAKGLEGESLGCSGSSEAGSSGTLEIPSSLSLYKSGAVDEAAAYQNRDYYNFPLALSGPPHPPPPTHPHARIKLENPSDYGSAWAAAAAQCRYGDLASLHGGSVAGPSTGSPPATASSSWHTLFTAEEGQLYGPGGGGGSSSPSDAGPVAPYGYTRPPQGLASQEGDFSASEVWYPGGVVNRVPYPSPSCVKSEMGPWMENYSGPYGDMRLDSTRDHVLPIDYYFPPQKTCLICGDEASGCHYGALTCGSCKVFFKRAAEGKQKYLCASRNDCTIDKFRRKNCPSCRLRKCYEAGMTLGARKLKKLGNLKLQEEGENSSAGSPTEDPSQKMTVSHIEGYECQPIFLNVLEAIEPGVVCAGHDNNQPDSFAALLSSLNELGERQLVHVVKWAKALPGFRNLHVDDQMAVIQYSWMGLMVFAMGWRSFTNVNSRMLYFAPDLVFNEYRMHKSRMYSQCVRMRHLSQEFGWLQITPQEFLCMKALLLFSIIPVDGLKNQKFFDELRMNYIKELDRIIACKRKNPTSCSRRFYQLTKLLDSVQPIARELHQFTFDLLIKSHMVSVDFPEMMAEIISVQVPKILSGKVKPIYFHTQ
# Sequence of Retinoic acid receptor alpha (Homo sapiens) (P10276 whole entry, looked up): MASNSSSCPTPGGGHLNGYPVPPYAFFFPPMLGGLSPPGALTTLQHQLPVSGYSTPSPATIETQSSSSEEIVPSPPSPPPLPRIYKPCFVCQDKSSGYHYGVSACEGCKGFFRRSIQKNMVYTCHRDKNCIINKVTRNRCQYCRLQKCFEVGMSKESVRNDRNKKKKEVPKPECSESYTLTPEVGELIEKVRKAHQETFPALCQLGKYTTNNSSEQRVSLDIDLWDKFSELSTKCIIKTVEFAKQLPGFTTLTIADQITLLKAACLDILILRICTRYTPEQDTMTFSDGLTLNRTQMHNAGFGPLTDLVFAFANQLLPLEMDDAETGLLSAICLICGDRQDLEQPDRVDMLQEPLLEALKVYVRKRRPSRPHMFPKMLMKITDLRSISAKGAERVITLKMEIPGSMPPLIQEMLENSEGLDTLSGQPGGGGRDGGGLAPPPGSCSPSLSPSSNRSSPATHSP
# Sequence of human Adenosine Transporter (Adot), SLC29A1 (gene 2030) (Q99808 whole entry, looked up): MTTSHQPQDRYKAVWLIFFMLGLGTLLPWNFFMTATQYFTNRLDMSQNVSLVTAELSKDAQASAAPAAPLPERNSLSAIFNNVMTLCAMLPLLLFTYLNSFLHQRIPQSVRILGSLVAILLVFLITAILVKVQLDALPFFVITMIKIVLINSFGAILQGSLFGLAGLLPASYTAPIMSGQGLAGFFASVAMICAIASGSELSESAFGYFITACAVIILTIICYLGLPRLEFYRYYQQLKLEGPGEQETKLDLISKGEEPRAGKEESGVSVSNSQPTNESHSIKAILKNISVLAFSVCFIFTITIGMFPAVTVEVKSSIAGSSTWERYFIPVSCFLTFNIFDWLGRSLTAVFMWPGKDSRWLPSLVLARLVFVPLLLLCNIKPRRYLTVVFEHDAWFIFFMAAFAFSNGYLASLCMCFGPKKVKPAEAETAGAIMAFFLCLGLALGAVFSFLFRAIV
smiles,measurement,setting,value
C[C@]12CC[C@@H]3c4ccc(O)cc4CC[C@H]3[C@@H]1C[C@@H](O)[C@@H]2O,AC50,[1],35.4 µM (active)
same,outcome,[2],inactive
same,AC50,[3],3.04 µM (active)
CCCCC=O,outcome,[4],inactive
O=C1OC2(c3ccccc31)c1cc(I)c(O)c(I)c1Oc1c2cc(I)c(O)c1I,AC50,[5],19.9 µM (active)
Cc1cc(C(=C2C=CC(=Nc3ccc(S(=O)(=O)O)cc3)C=C2)c2ccc(Nc3ccc(S(=O)(=O)O)cc3)cc2)cc(S(=O)(=O)O)c1N,AC50,[5],17.5 µM (active)
same,outcome,[4],inactive
same,AC50,[2],1.32 µM (active)
same,AC50,[6],0.574 µM (active)
same,AC50,[7],1.22 µM (active)
same,outcome,[8],inactive
CC1=NN(c2ccccc2)C(=O)C1,AC50,[2],45.7 µM (active)
CCCCCCCCCCCC,AC50,[2],0.703 µM (active)
same,AC50,[6],2.03 µM (active)
same,AC50,[8],0.401 µM (active)
same,outcome,[8],inactive
c1cnc2c(c1)ccc1cccnc12,AC50,[4],0.241 µM (active)
Clc1ccc(Nc2nnc(Cc3ccncc3)c3ccccc23)cc1,outcome,[1],inactive
same,AC50,[3],6.66 µM (active)
c1cc[nH]c1,outcome,[1],inactive
CN(Cc1cnc2nc(N)nc(N)c2n1)c1ccc(C(=O)N[C@@H](CCC(=O)O)C(=O)O)cc1,outcome,[1],inactive
same,outcome,[7],inactive
same,outcome,[3],inactive
Cc1[nH]nc2c1N=C(c1ccccc1Cl)c1cc([N+](=O)[O-])ccc1N2,outcome,[4],inactive
CCCCCC(C)OC(=O)COc1ccc(Cl)c2cccnc12 (configuration not stated),outcome,[6],inactive
NC(=NCCCCCCN=C(N)/N=C(\N)Nc1ccc(Cl)cc1)/N=C(\N)Nc1ccc(Cl)cc1,AC50,[2],3.08 µM (active)
same,outcome,[6],inactive
same,AC50,[7],15.4 µM (active)
same,AC50,[9],23.1 µM (active)
same,AC50,[3],0.868 µM (active)
CCC(=O)O,AC50,[2],0.202 µM (active)
CCCCCCCCCCCCCCC,outcome,[1],inactive
O=C1NS(=O)(=O)c2ccccc21,outcome,[6],inactive
C=CC(=C)CC/C=C(\C)CCC=C(C)C,outcome,[2],inactive
CCCCc1ccc2ccccc2c1S(=O)(=O)O,AC50,[2],7.95 µM (active)
same,AC50,[6],4.06 µM (active)
same,outcome,[8],inactive
O=C(O)c1cccc(C(=O)O)n1,AC50,[4],28.1 µM (active)
CCCCCCCCCCCCOC(=O)c1cc(O)c(O)c(O)c1,AC50,[2],12.7 µM (active)
same,outcome,[8],inactive
CC(C)(c1ccc(Oc2ccc(N)cc2)cc1)c1ccc(Oc2ccc(N)cc2)cc1,outcome,[7],inactive
CS(=O)(=O)c1ccc([C@@H](CC2CCCC2)C(=O)Nc2cnccn2)cc1Cl,AC50,[10],25 µM (active)
